Several values for one entry are separate records, joined by “and”; a condition that tells them apart may be missing. Equal entries are not always repeated. The whole screen tested about 5,500 compounds, of which about 2,000 (36%) were called active. About 18% were inconclusive and are not listed. Cut-off read from the data, not from the text of the source: active = normalized growth mostly below about 0.91 (no sharp cut-off); inconclusive = no clear call, values can overlap the other calls; inactive = mostly above about 0.92. The list shows a part of the results.
Experiment: chemical genetic growth profiling, strain panel (AID 1159580);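 note: tested at 20 µM; growth read once vehicle control cultures reached saturation at 30 °C; 1 = growth at the plate median or of vehicle wells; lower values mean less growth of the strain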
Details: S. cerevisiae deletion strains, growth OD

Measured: normalized growth

CCCCC[C@H](CC(=O)NO)C(=O)N[C@H](C(=O)N1CCC[C@H]1CO)C(C)C
inactive: locus YAL013W, strain DEP1, active compounds read low 0.979 | locus YAL021C, strain ccr4, active compounds read low 1.02 | locus YAL026C, strain drs2, active compounds read low 1.01 | locus YAL030W, strain snc1, active compounds read low 1 | locus YBL061C, strain skt5, active compounds read low 1.01 | locus YBR009C, strain hhf1, active compounds read low 1.02 | locus YBR021W, strain FUR4, active compounds read low 1.04 | locus YBR023C, strain chs3, active compounds read low 1.01 | locus YBR171W, strain sec66, active compounds read low 1.02 | locus YBR229C, strain ROT2, active compounds read low 1 | locus YBR231C, strain swc5, active compounds read low 1.02 | locus YBR279W, strain paf1, active compounds read low 1.02 | locus YCL011C, strain gbp2, active compounds read low 1.01 | locus YCL016C, strain dcc1, active compounds read low 1.01 | locus YCL029C, strain bik1, active compounds read low 1.02 | locus YCL061C, strain MRC1, active compounds read low 1.01 | locus YCL069W, strain vba3, active compounds read low 1.01 | locus YCR088W, strain abp1, active compounds read low 1.01 | locus YDL005C, strain med2, active compounds read low 1.02 | locus YDL035C, strain GPR1, active compounds read low 0.989 | locus YDL040C, strain nat1, active compounds read low 1.02 | locus YDL074C, strain BRE1, active compounds read low 1.02 | locus YDL101C, strain DUN1, active compounds read low 1.02 | locus YDL185W, strain tfp1, active compounds read low 1.01 | locus YDL192W, strain arf1, active compounds read low 1.02 | locus YDR001C, strain nth1, active compounds read low 1.01 | locus YDR069C, strain doa4, active compounds read low 1.03 | locus YDR101C, strain arx1, active compounds read low 1.03 | locus YDR137W, strain rgp1, active compounds read low 0.972 | locus YDR150W, strain NUM1, active compounds read low 1.02 | locus YDR159W, strain sac3, active compounds read low 1.03 | locus YDR162C, strain NBP2, active compounds read low 0.988 | locus YDR195W, strain ref2 1 | locus YDR297W, strain sur2, active compounds read low 1.02 | locus YDR318W, strain mcm21, active compounds read low 1.01 | locus YDR334W, strain swr1, active compounds read low 1.01 | locus YDR335W, strain msn5, active compounds read low 1.02 | locus YDR388W, active compounds read low 1.02 | locus YDR392W, strain spt3, active compounds read low 1.04 | locus YDR502C, strain sam2, active compounds read low 1 | locus YEL003W, strain gim4, active compounds read low 1.02 | locus YEL037C, strain rad23, active compounds read low 1 | locus YEL061C, strain CIN8 (second series), active compounds read low 1.01 | locus YEL061C, strain CIN8, active compounds read low 1.01 | locus YER015W, strain faa2, active compounds read low 1.02 | locus YER016W, strain bim1, active compounds read low 1.01 | locus YER110C, active compounds read low 1.03 | locus YER111C, strain swi4, active compounds read low 1.02 | locus YER155C, strain BEM2 (second series), active compounds read low 1.02 | locus YER155C, strain BEM2, active compounds read low 1.01 | locus YER167W, strain BCK2, active compounds read low 0.999 | locus YFR010W, strain ubp6, active compounds read low 1.01 | locus YGL078C, strain dbp3, active compounds read low 1.02 | locus YGL086W, strain mad1, active compounds read low 1.01 | locus YGL167C, strain pmr1, active compounds read low 1.01 | locus YGL173C, strain kem1, active compounds read low 1.03 | locus YGL227W, strain vid30, active compounds read low 1.02 | locus YGL240W, strain doc1, active compounds read low 1.03 | locus YGL248W, strain PDE1, active compounds read low 1.02 | locus YGL253W, strain hxk2, active compounds read low 1.01 | locus YGR078C, strain PAC10, active compounds read low 1.01 | locus YGR135W, strain pre9, active compounds read low 1.01 | locus YGR252W, strain gcn5, active compounds read low 1.02 | locus YHR013C, strain ard1, active compounds read low 1.03 | locus YHR027C, strain rpn1, active compounds read low 1.02 | locus YHR030C, strain SLT2, active compounds read low 1.01 and 0.992 | locus YHR079C, strain IRE1 (second series), active compounds read low 1.03 | locus YHR079C, strain IRE1, active compounds read low 0.973 | locus YHR094C, strain hxt1, active compounds read low 1.01 | locus YHR129C, strain ARP1, active compounds read low 1.02 | locus YHR142W, strain chs7, active compounds read low 1.01 | locus YHR200W, strain rpn10, active compounds read low 1.01 | locus YIL066C, strain RNR3, active compounds read low 0.999 | locus YIL073C, strain SPO22, active compounds read low 1.06 | locus YIL125W, strain kgd1, active compounds read low 1.02 | locus YIR030C, strain dcg1, active compounds read low 1.02 | locus YJL092W, strain hpr5, active compounds read low 1.01 | locus YJL095W, strain BCK1 (second series), active compounds read low 1.02 | locus YJL095W, strain BCK1, active compounds read low 1.02 and 0.977 | locus YJL115W, strain asf1, active compounds read low 1 | locus YJL129C, strain trk1, active compounds read low 1.03 | locus YJL134W, strain LCB3, active compounds read low 1.01 | locus YJL154C, strain vps35, active compounds read low 1 | locus YJL164C, strain tpk1, active compounds read low 1.03 | locus YJL166W, strain qcr8, active compounds read low 1.02 | locus YJL168C, strain set2, active compounds read low 1.01 | locus YJL187C, strain SWE1 (second series), active compounds read low 1.04 | locus YJL187C, strain SWE1, active compounds read low 1.02

— PubChem BioAssay AID1159580 (chemical genetic matrix, 2015)
